The text below walks through data of PubChem BioAssay (NCATS).

Molecules are shown by their SMILES. Several values for one entry are separate records, joined by “and”; a condition that tells them apart may be missing. Equal values may be shown once. Results filed as inconclusive are left out. Activity calls are given as the source filed them. Unless noted, the call rests on the fitted dose curve; in most records, active means well fitted curve in the direction sought with a large enough effect; inconclusive means small, poorly fitted or top-dose-only effect, or another doubt; inactive means no such curve, though single readings can be large; an effect the other way counts as inactive or inconclusive.

A short description of experiment [1]: Cell Viability - BJ (AID 421; calls by dose curve;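 further: potency means the concentration at half of the fitted maximal effect; cells exposed to compound for 40 hours at 37 °C before readout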). To be noted: BJ fibroblast viability, qHTS. In short, it runs like this:
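Normal human BJ foreskin fibroblasts, 1500/well in complete medium, treated 40 hr at 37 °C. Cellular ATP by CellTiter-Glo luminescence; normalized to DMSO and 100 uM tamoxifen, AC50 from Hill fit.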
A general note: Quantitative high-throughput screening tests each substance at several concentrations.

Experiment [2] can be described thus: Cell Viability - MRC5 (AID 434; calls by dose curve;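 further: potency means the concentration at half of the fitted maximal effect; potency reflects cytotoxicity seen as loss of intracellular ATP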). The settings on record: MRC5 lung fibroblast viability, qHTS. The method in brief:
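MRC5 normal human lung fibroblasts, 1500 cells/well, exposed to compound for 40 hr at 37 C. Cellular ATP was read by CellTiter-Glo luminescence; data normalized to DMSO and 100 uM tamoxifen, with AC50 from Hill fits.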

For experiment [3], the target named is Mitogen-activated protein kinase 10 (Mus musculus) (UniProt Q61831). The experiment is described as follows: JNK3 AlphaScreen Assay (AID 530; active means well fitted curve in either direction with a large enough effect, not every such curve was filed as active;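 further: kinase came from lysate of stimulated human HepG2 cells; signal reports phosphorylation of biotinylated GST-cJun 1-79 at Ser73 with 10 µM ATP; on the % scale 0 is the no-effect control and ±100 the full control effect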). In short, it runs like this:
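Pre-activated (IL-1β/TNFα) JNK3 in HepG2 lysates phosphorylates biotin-GST-cJun(1-79), 10 uM ATP; anti-phospho-cJun(Ser73) AlphaScreen read at room temperature, pH 7.6 Tris buffer. Compounds pre-incubated 15 min as titrations.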
For orientation: Alpha assays give light when donor and acceptor beads are brought close together.

Experiment [4] in a line: Cell Viability - N2a (AID 540).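 Further: plate controls were DMSO alone for no effect and tamoxifen control for full effect; nearly all actives have a fitted effect of over 45% in size.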 To be noted: N2a mouse neuroblastoma cell viability; activity change, negative = cytotoxicity: at 92.2 µM (top of the series). The method in brief:
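Luminescent ATP signal (CellTiter-Glo, 20 min at room temperature) served as the viability read-out after N2a cells were treated with compounds for 40 hours at 37 °C. Concentration-response data were fitted to the Hill equation for AC50.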

Experiment [5] can be described thus: Cellular Toxicity (caspase-3) HepG2 (AID 654).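 Further: cells exposed to compound for 16 hours before reading; 0% = DMSO alone and 100% = caspase signal from 100 µM tamoxifen.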 In short, it runs like this:
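Cells plated 5 hr at 37 °C, compound added, incubated 16 hr at 37 °C. Caspase-Glo 3/7 reagent followed, 20 min at room temperature, then luminescence read. Activation scored as signal increase; AC50 from Hill fit.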

Experiment [6] can be described thus: Cellular Toxicity (caspase-3) BJ (AID 658).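 Further: 0% = DMSO basal and 100% = 10 µM staurosporine.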 In short, it runs like this:
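BJ human foreskin fibroblasts, 1000 cells/well, treated 16 hours at 37 °C in complete medium; caspase 3/7 activity by Caspase-Glo luminescence after 1 hr at room temperature. Normalized to DMSO and 10 uM staurosporine; AC50 from Hill fits.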

Experiment [7] can be described thus: Cellular Toxicity (caspase-3) MRC-5 (AID 659).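 Further: 0% = DMSO basal and 100% = 10 µM staurosporine.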 The method in brief: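 MRC-5 human normal lung fibroblasts, 1500 cells/well, treated 16 h at 37 °C in complete medium. Caspase 3/7 measured by Caspase-Glo luminescence after 1 h at room temperature. Normalized to DMSO and 10 uM staurosporine; AC50 from Hill fit.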
The nature of experiment [8]: Cellular Toxicity (caspase-3) Hek293 (AID 664).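 Further: cells exposed to compound for 16 h at 37 °C before readout.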 The settings on record: HEK293 caspase-3 activation, DMSO = 0%, 100 µM tamoxifen = 100%; at 92.2 µM (top of the series). The method in brief:
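Cells plated, 5 hr at 37 °C; compounds added; 16 hr at 37 °C; Caspase-Glo 3/7 reagent, 20 min RT; luminescence read. Activation expressed relative to DMSO and 100 uM tamoxifen, AC50 by Hill model.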

Experiment [9] is described as follows: Cellular Toxicity (caspase-3) N2a (AID 665).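 Further: compound exposure lasted 16 h at 37 °C before readout.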 In short, it runs like this: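 N2a cells, 1500/well, 5 h settle at 37 °C; cpd 16 h, 37 °C; Caspase-Glo 3/7, 1 h RT; luminescence. Norm: DMSO = 0, 10 uM staurosporine = 100%. AC50, Hill fit.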
A short description of experiment [10]: Cellular Toxicity (caspase-3) NIH 3T3 (AID 666).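 Further: caspase signal read after 16 h compound exposure; 0% = DMSO basal and 100% = 100 µM tamoxifen stimulation.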 In short, it runs like this:
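Luminescence from aminoluciferin released by caspase-3/7 cleavage of a peptide substrate served as read-out. Mouse fibroblast NIH 3T3 cells were exposed to compounds over a concentration range for 16 hours, and AC50 values came from standard Hill modelling.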

Experiment [11] has as its target Cytochrome P450 3A4 (Homo sapiens) (UniProt P08684). The experiment in a line: qHTS Assay for Inhibitors and Substrates of Cytochrome P450 3A4 (AID 884). Further: on the % scale 0 is the no-effect control and ±100 the full control effect; nearly all actives have a fitted effect of over 50% in size. The method in brief: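 20 nM human CYP3A4 with 25 uM Luciferin-PPXE (at KM) in 200 mM KPO4, preincubated 10 min with compound; NADPH regeneration started a 60 min RT reaction. Luciferin detected by luminescence, normalized to 57 uM ketoconazole as full inhibition.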

Experiment [12] is described as follows: MultiTox-Fluor Cytotoxicity Assay - LYMP1-001 - Dead Cells (AID 946).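 Further: 0% = DMSO and 100% = tetraoctylammonium bromide.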 The method in brief: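 LYMP1-001 lymphoblastoid cells (2500/well) treated 16 h at 37 C. Dead-cell protease cleavage of bis-AAF-R110 read at Ex/Em 485/520. Normalized to DMSO and 15 uM tetraoctylammonium bromide; AC50 from Hill fits.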
A short description of experiment [13]: MultiTox-Fluor Cytotoxicity Assay - LYMP1-002 - Live Cells (AID 955). Further: on the % scale 0 is the no-effect control and ±100 the full control effect. The method in brief: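 Read-out is live-cell protease activity (cell-permeant GF-AFC substrate, fluorescence Ex/Em=405/510), where a decrease indicates acute toxicity. Human lymphoblastoid cells were treated 16 hours at 37 C in a concentration series, and AC50 values came from standard Hill modelling.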

A short description of experiment [14]: MultiTox-Fluor Cytotoxicity Assay - LYMP1-003 - Dead Cells (AID 961).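 Further: 0% = DMSO and 100% = tetraoctylammonium bromide; nearly all actives have a fitted effect of over 70% in size.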 In short, it runs like this: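 LYMP1-003 human lymphoblastoid cells (2500/well) exposed to compound 16 h at 37 C in complete medium; dead-cell protease read with bis-AAF-R110 fluorescence (Ex/Em 485/520) after 60 min at room temperature. Normalized to DMSO and 15 uM tetraoctylammonium bromide; AC50 from Hill fit.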

The nature of experiment [15]: MultiTox-Fluor Cytotoxicity Assay - LYMP1-003 - Live Cells (AID 962).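 Further: 0% = DMSO only and full loss = 92 µM tetraoctylammonium bromide; cytotoxic hits lower the live-cell protease signal.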 The method in brief:
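qHTS, 1536-well; 2500 cells/well LYMP1-003; 5 hr 37 C settle; cpd 16 hr 37 C; MultiTox-Fluor reagent 60 min RT; live-cell protease fluor. 405/510; Hill-fit AC50; tetraoctylammonium bromide pos. ctrl.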

Experiment [16] can be described thus: Cell Viability - LYMP2-026 (AID 989).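 Further: cells exposed to compound for 24 h at 37 °C; nearly all actives have a fitted effect of over 50% in size.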 Further: potency means the concentration at half of the fitted maximal effect. In short, it runs like this:
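Luminescent ATP signal (CellTiter-Glo, 30 min room temperature) measures viable lymphoblastoid cells after 24 hr compound treatment at 37 C. Decreased ATP reflects acute toxicity; AC50 values come from Hill-equation modeling.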

Experiment [17] can be described thus: Cell Viability - LYMP1-002 - Assay at 24 hr (AID 993). Further: potency means the concentration at half of the fitted maximal effect. On activity change, negative = cytotoxicity: on the % scale 0 is the no-effect control and ±100 the full control effect. The method in brief: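 Cells plated 2500/well, 5 hr 37 C; compounds added, 24 hr 37 C; CellTiter-Glo added, 30 min RT; luminescence read. Tetraoctylammonium bromide positive control. Hill-equation AC50.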
The nature of experiment [18]: qHTS assay for small molecule agonists of retinoid X receptor alpha signaling (AID 588544). To be noted: HEK293T RXRa-UAS-bla, beta-lactamase reporter, 18 h; 530 nm emission.
Experiment [19] addresses Peroxisome proliferator-activated receptor alpha (Homo sapiens) (UniProt Q07869). The experiment in a line: qHTS assay for small molecule agonists of the peroxisome proliferator-activated receptor alpha (PPARalpha) signaling pathway (AID 651778). Further: % of control where 0% means no effect. To be noted: PathHunter PPARalpha complementation, chemiluminescence, 6 h; stronger effect = higher value. In short, it runs like this: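 Enzyme-fragment complementation assay in which ligand-bound PPARalpha translocates and forms an active enzyme that generates chemiluminescence. Cells were plated overnight, exposed to compound for 6 hr at 37 C, and then given detection reagent for 60 min at room temperature.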

The nature of experiment [20]: qHTS assay for cell viability of the p53RE-bla HCT-116 cell line (AID 743292). Further: on the % scale 0 is the no-effect control and ±100 the full control effect; nearly all actives have a fitted effect of over 55% in size. The method in brief:
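CellSensor p53RE-bla HCT-116 cells (4,000/well) pre-incubated 5 h at 37 C, then exposed to compounds in DMSO for 16 h at 37 C. Viability read as ATP content by CellTiter-Glo luminescence after 30 min at room temperature.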

Sequence of Cytochrome P450 3A4 (Homo sapiens) (P08684 whole entry, looked up): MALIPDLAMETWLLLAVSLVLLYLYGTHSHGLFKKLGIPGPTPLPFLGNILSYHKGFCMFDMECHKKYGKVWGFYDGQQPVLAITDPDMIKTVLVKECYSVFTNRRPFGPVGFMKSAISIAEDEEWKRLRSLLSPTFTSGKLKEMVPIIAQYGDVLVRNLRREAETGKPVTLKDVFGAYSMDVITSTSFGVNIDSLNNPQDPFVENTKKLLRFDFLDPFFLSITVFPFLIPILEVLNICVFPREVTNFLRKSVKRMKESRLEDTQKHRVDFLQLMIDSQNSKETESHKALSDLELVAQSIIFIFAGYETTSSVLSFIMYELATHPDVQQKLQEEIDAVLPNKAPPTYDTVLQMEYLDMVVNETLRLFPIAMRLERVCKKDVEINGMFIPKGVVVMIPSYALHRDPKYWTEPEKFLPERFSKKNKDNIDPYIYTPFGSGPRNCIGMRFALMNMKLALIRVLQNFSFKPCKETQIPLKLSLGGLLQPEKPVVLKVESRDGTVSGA
Sequence of Peroxisome proliferator-activated receptor alpha (Homo sapiens) (Q07869 whole entry, looked up, the tested form may be a part): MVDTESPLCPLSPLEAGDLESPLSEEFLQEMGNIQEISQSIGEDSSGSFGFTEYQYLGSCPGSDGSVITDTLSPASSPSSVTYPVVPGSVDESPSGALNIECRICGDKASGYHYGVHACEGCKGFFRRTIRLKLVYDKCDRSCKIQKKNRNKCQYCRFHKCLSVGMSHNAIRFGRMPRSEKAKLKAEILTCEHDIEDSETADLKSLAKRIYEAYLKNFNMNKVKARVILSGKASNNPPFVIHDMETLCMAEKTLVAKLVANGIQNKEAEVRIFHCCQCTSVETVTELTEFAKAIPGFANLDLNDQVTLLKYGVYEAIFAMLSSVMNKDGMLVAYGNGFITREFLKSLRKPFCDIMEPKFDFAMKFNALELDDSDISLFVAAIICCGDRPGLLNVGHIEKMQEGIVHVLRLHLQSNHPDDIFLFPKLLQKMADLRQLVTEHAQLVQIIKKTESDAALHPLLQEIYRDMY

With `ClP(Cl)(Cl)(Cl)Cl`, the Potency in experiment [1] and in experiment [2] was > 92 µM (inactive) throughout. Besides, the Potency entry in [3], in experiment [4], in experiment [10], in experiment [11], in experiment [14] and in experiment [16] was “inactive” throughout. Further, the Potency result in experiment [17] and in [20] was “inactive” in each case. Further, the molecule was called inactive in [5], in experiment [6], in experiment [7], in experiment [9], in experiment [12] and in [13]. Moreover, the molecule was classed as inactive in [15]. Moreover, in [8], the caspase-3 activation is -1.32% (inactive). For the same molecule, the values for the max response in [18] and in experiment [19] were 5.7% and 0.162% (inactive), respectively.

Turning to `CC12CC1(C)C(=O)N(c1cc(Cl)cc(Cl)c1)C2=O` (centres undefined), the Potency in experiment [1] and in experiment [2] was > 92 µM (inactive) each time. In addition, the Potency entry in [3], in experiment [4], in experiment [10], in [11], in experiment [14] and in experiment [16] was “inactive” each time. Moreover, the Potency result in experiment [17] and in experiment [20] was “inactive” each time. For the same molecule, the call in [5], in [6], in [7], in experiment [9], in experiment [12] and in experiment [13] was inactive. Also, the call in experiment [15] was inactive. Further, the caspase-3 activation in experiment [8] is 1.47% (inactive). The max response in [18] was -5.02% and -2.83%; in [19] it was -1.35% (inactive) and -2.97% (inactive).

For the molecule `CCN(CC)CCO`, the Potency in experiment [1] and in experiment [2] was > 92 µM (inactive) each time. For the same molecule, the Potency entry in [3], in [4], in [10], in experiment [11], in experiment [14] and in experiment [16] was “inactive” in each case. The Potency result in [17] and in experiment [20] was “inactive” each time. For the same molecule, the call in experiment [5], in experiment [6], in experiment [7], in experiment [9], in experiment [12] and in [13] was inactive. In addition, the molecule was classed as inactive in [15]. Also, the caspase-3 activation in [8] was 4.32% (inactive). The max response in experiment [18] is -4.75%; in experiment [19], -3.44% (inactive).

Regarding `CN1CSC(=S)N(C)C1`, the Potency in [1] was > 92 µM (inactive); in experiment [2] it was > 92 µM (inactive); in experiment [16] it was 39.8 µM (active); in experiment [17], 39.8 µM (active). Moreover, the Potency result in experiment [4], in experiment [11], in experiment [14] and in [20] was “inactive” in each case. The result in experiment [5], in experiment [6], in [7], in experiment [9] and in experiment [12] was inactive. Moreover, the max response in experiment [19] was -4.77% (inactive) and -6.32% (inactive).

Turning to `CC1CC(=O)O1` (centres undefined), the Potency in experiment [1] and in experiment [2] was > 92 µM (inactive) each time. Further, the Potency entry in experiment [3], in experiment [4], in [10], in experiment [11], in experiment [14] and in [16] was “inactive” in each case. The Potency result in [17] and in [20] was “inactive” in each case. Further, the call in experiment [5], in experiment [6], in experiment [7], in experiment [9], in [12] and in [13] was inactive. Moreover, in experiment [15], the result was inactive. In experiment [8], the caspase-3 activation was -0.671% (inactive). The max response is -12.1% in experiment [18] and -0.51% (inactive) in experiment [19].
